Data on 13 molecules can be found in PubChem BioAssay.

As usually defined, the inhibition is the drop in the measured response relative to a control, in per cent.

Assay [1] can be described thus: inhibitors of TNFa-induced NFkB p65 translocation, primary screen, imaging, HUVEC, MLSMR starter and 10KST1 sets (AID 438;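 active means inhibition above 20% together with a positive visual image hit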;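 further: compound added about 3h40 before a 20 min TNFalpha stimulation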;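 on inhibition: signal is the nuclear over cytoplasmic p65 intensity ratio per well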). Conditions: HUVEC TNFa-induced p65 nuclear translocation; cell count: measured here: nuclei count (cytotoxicity indicator), at 2.08 µM; inhibition: at 2 µM, stronger effect = higher value, 0% TNFa-plus-vehicle, 100% no-TNFa wells.
The nature of assay [2]: inhibitors of mutant huntingtin aggregation, primary screen, imaging, exon1htt(103Q)mCFP cells, high-content imaging (AID 483;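 active means visual image review flags a hit and inhibition of aggregation exceeds 20%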;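 further: compound exposure lasted 3 days before fixation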;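 on nuclei count: percent of the per-plate median nuclei count of sample wells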). Conditions: exon1htt(103Q)mCFP cell line, aggregate imaging, at 2 µM; inhibition of aggregation: stronger effect = higher value; nuclei count: measured here: cell count, toxicity.
Assay [3] in a line: inhibitors of E-selectin induction by TNFa, primary screen, imaging, HUVEC, immunofluorescence, MLSMR starter and 10KST1 sets (AID 487;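 active means visually confirmed hit in the image check and inhibition above 20%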;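 on inhibition: signal is fraction of cell area covered by stained E-selectin grains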;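 on nuclei count: 100% = median nuclei count of all wells on the same plate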). Conditions: HUVEC TNFalpha-induced E-selectin immunofluorescence imaging, at 2 µM; inhibition: stronger effect = higher value; nuclei count: measured here: cell number, toxicity.
The target of assay [4] is Voltage-gated potassium channel subunit beta-2 (Rattus norvegicus) (UniProt P62483). Description: KvBeta enzyme negative modulators, primary screen, biochemical, NADPH fluorescence (AID 622;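 active means fluorescence slope higher than the sample average by over 3 SD, cut at about -0.22 in these data, passing the limit was not always enough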;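 further: slope of raw intensity against log time taken from 70 to 1610 s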). Conditions: recombinant KvBeta, 4-cyanobenzaldehyde reduction, at 10 µM, stronger effect = higher value.
The target is the same in assay [5]. Description: KvBeta positive modulators, primary screen, biochemical, NADPH fluorescence (AID 623;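 active means NADPH fluorescence slope more negative than the mean of all samples by about 3 SD, 99.7% confidence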;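 further: fluorescence intensity change per second fitted from 20 to 320 s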). Conditions: Recombinant KvBeta, NADPH fluorescence decrease slope, 10 min; at 10 µM; stronger effect = lower value.
Assay [6] concerns the target Alpha-2C adrenergic receptor (Homo sapiens) (UniProt P18825). Description: modulators of alpha2C/GIRK thallium flux, primary screen, cell-based, HEK293 alpha2C/GIRK1/2 (AID 624;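 active means fluorescence slope after compound addition differing from the mean of all screened samples at 99.7% confidence, in either direction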;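 further: slope of fluorescence ratio to pre-addition baseline per second over 15 to 24 s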). Conditions: thallium flux BTC fluorescence, at 10 µM, actives lie on both sides.
The nature of assay [7]: inhibitors of Sendai virus-induced IRF3 signaling, primary screen, TLR/RLR signaling modifier project, cell-based, Sendai virus stimulus, luciferase, 10K MLSCN set (AID 602276;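 active means inhibition at or above 50% at 10 µM; inactive means inhibition below 50%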;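 further: firefly luciferase from ISG56 promoter only with Renilla not read in this screen; 0% = Sendai virus plus DMSO and 100% = medium plus DMSO without virus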). Conditions: HEK293 RL24 IRF3 luciferase reporter, at 10 µM, stronger effect = higher value. On the technique in general: In a reporter assay the amount or activity of a reporter protein is the signal.
Assay [8] can be described thus: inhibitors of poly I:C-induced TLR3 signaling, primary screen, cell-based, poly I:C stimulus, luciferase, 10K MLSCN set (AID 602277). Conditions: HEK293-TLR3 RL24 IRF3 luciferase reporter, at 10 µM, stronger effect = higher value.

Active and inactive are the calls of the source.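 How the source made its calls, unless noted: active means inhibition of the reporter signal at or above 50%; inactive means inhibition below 50%.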

Chain of Voltage-gated potassium channel subunit beta-2 (Rattus norvegicus) (P62483 whole entry, looked up): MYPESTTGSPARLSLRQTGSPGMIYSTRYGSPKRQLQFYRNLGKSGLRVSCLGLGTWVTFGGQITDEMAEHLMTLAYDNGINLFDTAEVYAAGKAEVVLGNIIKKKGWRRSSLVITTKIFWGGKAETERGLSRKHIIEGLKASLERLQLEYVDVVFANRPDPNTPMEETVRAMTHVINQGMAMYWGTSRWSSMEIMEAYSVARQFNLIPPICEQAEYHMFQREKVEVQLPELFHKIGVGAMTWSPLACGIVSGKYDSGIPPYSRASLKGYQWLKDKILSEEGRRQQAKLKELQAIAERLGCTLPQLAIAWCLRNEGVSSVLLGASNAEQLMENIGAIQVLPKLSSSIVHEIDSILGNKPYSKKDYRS
Chain of Alpha-2C adrenergic receptor (Homo sapiens) (P18825 whole entry, looked up): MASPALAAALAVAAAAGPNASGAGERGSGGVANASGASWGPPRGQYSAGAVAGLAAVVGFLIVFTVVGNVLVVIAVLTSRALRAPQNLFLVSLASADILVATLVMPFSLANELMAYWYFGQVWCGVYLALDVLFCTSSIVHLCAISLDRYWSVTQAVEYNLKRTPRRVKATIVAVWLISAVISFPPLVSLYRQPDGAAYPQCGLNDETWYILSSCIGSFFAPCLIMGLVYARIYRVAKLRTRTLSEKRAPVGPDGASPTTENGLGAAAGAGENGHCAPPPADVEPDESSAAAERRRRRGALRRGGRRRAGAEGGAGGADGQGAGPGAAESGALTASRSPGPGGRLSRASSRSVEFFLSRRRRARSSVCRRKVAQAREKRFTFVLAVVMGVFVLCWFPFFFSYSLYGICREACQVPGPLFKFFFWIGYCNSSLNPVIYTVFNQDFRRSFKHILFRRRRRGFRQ

Turning to `COc1ccc(-n2ncc3c(NCCCN4CCOCC4)ncnc32)cc1`, in assay [1], the cell count stood at 340. Also, the inhibition in assay [1] is 1.4% (inactive); in assay [3] it was 1.8% (inactive); in assay [7] it was 44.5% (inactive); in assay [8], 7.05% (inactive). In assay [2], the inhibition of aggregation was -6.2% (inactive). In addition, the nuclei count turned out to be 116% in assay [2] and 118% in assay [3]. The fluorescence slope in assay [4] was -0.59 (inactive). In assay [5], the NADPH fluorescence slope was -5.4e-05 (inactive). Further, the slope in assay [6] is 0.00402 (inactive).
On to `Cc1cc(C)c(C)c(OCC(=O)NCC2CCCO2)c1` (stereo not drawn), for which, in assay [1], the cell count was 371. Further, the inhibition in assay [1] was -13.5% (inactive); in assay [3] it was -65.1% (inactive); in assay [7], -5.32% (inactive); in assay [8], 21% (inactive). For the same molecule, the inhibition of aggregation in assay [2] was -15% (inactive). Besides, the nuclei count was 97.1% in assay [2] and 110% in assay [3]. Further, the fluorescence slope in assay [4] is -0.521 (inactive). Further, in assay [5], the NADPH fluorescence slope is -3.4e-05 (inactive). Also, the slope in assay [6] was 0.0063 (inactive).
Take `CS(=O)(=O)N1CCCC(C(=O)NCCCN2CCC(Cc3ccccc3)CC2)C1` (stereo not drawn): the cell count in assay [1] was 679. Further, the inhibition in assay [1] was -2% (inactive); in assay [3] it was -139% (inactive); in assay [7], -7.21% (inactive); in assay [8], -4.47% (inactive). In addition, in assay [2], the inhibition of aggregation is 15.3% (inactive). Further, the nuclei count stood at 89.6% in assay [2] and 111% in assay [3]. Besides, in assay [4], the fluorescence slope is -0.602 (inactive). Besides, in assay [5], the NADPH fluorescence slope was 2e-05 (inactive). Moreover, the slope in assay [6] is 0.00628 (inactive).
For `CCCCNC(=O)C(C#N)c1nc2ccccc2nc1N1CCCC1` (stereo not drawn), the cell count in assay [1] was 289. Also, the inhibition in assay [1] was -6.5% (inactive); in assay [3] it was 9% (inactive); in assay [7], 16.3% (inactive); in assay [8], 14% (inactive). The inhibition of aggregation in assay [2] is 22.5% (inactive). Further, the nuclei count was found to be 78.4% in assay [2] and 52.3% in assay [3]. In addition, in assay [4], the fluorescence slope was -0.235 (inactive). Further, in assay [5], the NADPH fluorescence slope was -1.3e-05 (inactive). Moreover, the slope in assay [6] was 0.00359 (inactive).
`Cc1ccc(S(=O)(=O)NCCN2CCOCC2)cc1C`: the cell count in assay [1] came to 408. The inhibition in assay [1] is -14.3% (inactive); in assay [3] it was 31.4% (inactive); in assay [7], 13.7% (inactive); in assay [8], 26.5% (inactive). Besides, the inhibition of aggregation in assay [2] was 21.7% (inactive). Moreover, the values for the nuclei count in assay [2] and in assay [3] were 92.2% and 86.3%, respectively. Besides, the fluorescence slope in assay [4] was -0.611 (inactive). Also, in assay [5], the NADPH fluorescence slope is 1.4e-07 (inactive). Moreover, the slope in assay [6] was 0.00599 (inactive).
Regarding `COc1ccc(C(C(C(=O)c2ccco2)N2CCOCC2)N2CCOCC2)cc1` (stereo not drawn), in assay [1], the cell count was 534. The inhibition in assay [1] is 5.4% (inactive); in assay [3], 57.2% (inactive); in assay [7] it was 2.32% (inactive); in assay [8], -5.02% (inactive). In addition, the inhibition of aggregation in assay [2] was 2.2% (inactive). Moreover, the nuclei count in assay [2] was found to be 87.8%; in assay [3] it was 91.5%. Also, the fluorescence slope in assay [4] was -0.401 (inactive). Also, the NADPH fluorescence slope in assay [5] is 1.7e-05 (inactive). Besides, the slope in assay [6] was 0.0056 (inactive).
As for `CCOC(=O)N(C)c1ccc(C(O)(C(F)(F)F)C(F)(F)F)cc1`, in assay [1], the cell count was found to be 601. The inhibition was -8.6% (inactive) in assay [1], -58.6% (inactive) in assay [3], -1.35% (inactive) in assay [7] and 100% (active) in assay [8]. Also, the inhibition of aggregation in assay [2] was -12.5% (inactive). For the same molecule, the nuclei count in assay [2] came to 105%; in assay [3] it was 109%. For the same molecule, in assay [4], the fluorescence slope was -0.369 (inactive). For the same molecule, the NADPH fluorescence slope in assay [5] was -6.4e-05 (inactive). Also, the slope in assay [6] was 0.0041 (inactive).
Regarding `CC(=O)NC(Cc1ccc(C)cc1)C(=O)NC1CCN(C(=O)c2cnccn2)CC1` (stereo not drawn), the cell count in assay [1] stood at 740. Also, the inhibition in assay [1] is -1% (inactive); in assay [3], -42% (inactive); in assay [7] it was 13.8% (inactive); in assay [8] it was 9.87% (inactive). In addition, the inhibition of aggregation in assay [2] was 22.2% (inactive). Further, the nuclei count in assay [2] turned out to be 130%; in assay [3], 117%. Besides, in assay [4], the fluorescence slope is -0.421 (inactive). The NADPH fluorescence slope in assay [5] is -1.5e-05 (inactive). The slope in assay [6] is 0.00511 (inactive).
As for `COc1ccc(-c2nc(C(N)=O)c3[nH]c(=O)n(-c4cccc(Cl)c4)c3n2)cc1OC`, the cell count in assay [1] was found to be 743. In addition, the inhibition in assay [1] was -1% (inactive); in assay [3], -63.8% (inactive); in assay [7] it was 3.83% (inactive); in assay [8], 6.23% (inactive). For the same molecule, the inhibition of aggregation in assay [2] was 7.2% (inactive). Moreover, the nuclei count in assay [2] was determined as 100%; in assay [3], 114%. Further, the fluorescence slope in assay [4] is -0.521 (inactive). For the same molecule, the NADPH fluorescence slope in assay [5] was -3e-05 (inactive). Moreover, the slope in assay [6] is 0.00698 (inactive).
Regarding `CCOC(=O)c1ccccc1NC(=O)c1ccc(NS(C)(=O)=O)cc1`, the cell count in assay [1] worked out at 485. The inhibition was -2.2% (inactive) in assay [1], 26.8% (inactive) in assay [3], 6.8% (inactive) in assay [7] and 11.4% (inactive) in assay [8]. In addition, in assay [2], the inhibition of aggregation is 10.4% (inactive). Further, the values for the nuclei count in assay [2] and in assay [3] were 90.2% and 86%, respectively. Moreover, the fluorescence slope in assay [4] was -0.473 (inactive). For the same molecule, the NADPH fluorescence slope in assay [5] was -6e-06 (inactive). The slope in assay [6] is 0.00606 (inactive).
`CC1(C)NC(=O)N(CC(O)CN2CCCCC2)C1=O` (stereo not drawn): in assay [1], the cell count worked out at 658. Moreover, the inhibition in assay [1] was 1.6% (inactive); in assay [3], 36.5% (inactive); in assay [7], -4.08% (inactive); in assay [8], -0.921% (inactive). Besides, the inhibition of aggregation in assay [2] is 10.5% (inactive). The nuclei count in assay [2] was 93.2%; in assay [3] it was 109%. In addition, the fluorescence slope in assay [4] was -0.47 (inactive). Besides, the NADPH fluorescence slope in assay [5] was -1.7e-06 (inactive). Moreover, the slope in assay [6] was 0.00522 (inactive).
With `CCN(C(=O)COC(=O)c1cc(C)n(-c2ccc(F)cc2)c1C)C1CCS(=O)(=O)C1` (stereo not drawn), the cell count in assay [1] turned out to be 496. Also, the inhibition was -3.4% (inactive) in assay [1], -35.5% (inactive) in assay [3], 13.2% (inactive) in assay [7] and 13% (inactive) in assay [8]. In addition, the inhibition of aggregation in assay [2] is -3.9% (inactive). In addition, the nuclei count was determined as 114% in assay [2] and 115% in assay [3]. Besides, in assay [4], the fluorescence slope was -0.537 (inactive). In addition, the NADPH fluorescence slope in assay [5] was 3.5e-06 (inactive). Also, the slope in assay [6] is 0.00451 (inactive).
In the case of `O=C(CSc1nnc(COc2ccc(Cl)cc2)o1)OC1CCCCC1`, the cell count in assay [1] is 530. Moreover, the inhibition in assay [1] was -5.9% (inactive); in assay [3], 9.7% (inactive); in assay [7], 1.22% (inactive); in assay [8] it was -1.92% (inactive). Further, in assay [2], the inhibition of aggregation was -7.1% (inactive). Besides, the figures for the nuclei count in assay [2] and in assay [3] were 119% and 103%, respectively. For the same molecule, the fluorescence slope in assay [4] was -0.524 (inactive). In addition, the NADPH fluorescence slope in assay [5] is -5.9e-07 (inactive). Also, in assay [6], the slope was 0.00539 (inactive).
